These results are taken from PubChem BioAssay (NCATS).

Several values for one entry are separate records, joined by “and”; a condition that tells them apart may be missing. Identical values can stand only once. Records with an inconclusive call do not appear. A structure can be active in one record and inactive in another. Activity calls are given as the source filed them. The call rests on the fitted dose curve; in most records, active means well fitted cell-killing curve with a large enough effect; inconclusive means small, poorly fitted or top-dose-only effect, or effect the other way; inactive means flat fitted curve, though single readings scatter.
On the % scale 0 is the no-effect control and ±100 the full control effect; potency means the concentration at half of the fitted maximal effect.

This assay in a line: qHTS assay for cell viability of the p53RE-bla HCT-116 cell line (AID 743292). Further: nearly all actives have a fitted effect of over 55% in size. To be noted: p53RE-bla HCT-116 viability, ATP luminescence, 16 h; series mostly up to 95 µM; activity change, negative = cytotoxicity: at the top concentration. From the text:
U.S. Tox21 Program National Center for Advancing Translational Sciences [NCATS] NIH Chemical Genomics Center [NCGC] U.S. Environmental Protection Agency [EPA] National Institutes of Environmental Health Sciences [NIEHS] National Toxicology Program [NTP] U.S. Food and Drug Administration [FDA] Tox21 Assay Overview: The CellTiter-Glo Luminescent Cell Viability Assay (Promega, Madison, WI) is a homogeneous method to determine the number of viable cells in culture based on quantitation of the ATP present, which signals the presence of metabolically active cells. This cell viability assay was used to screen environmental chemicals in the CellSensor p53RE-bla HCT-116 cell line (Invitrogen).
Tox21 Assay Protocol Summary: Cell viability after compound treatment was measured using a luciferase-coupled ATP quantitation assay (CellTiter-Glo viability assay, Promega, Madison, WI) in CellSensor p53RE-bla HCT-116 cell line (Invitrogen). Total intracellular ATP content corresponds to the number of metabolically competent cells after compound treatment. The cells were dispensed at 4,000 cells/5 uL/well in 1,536-well white/solid bottom assay plates using a Flying Reagent Dispenser (Aurora Discovery, San Diego, CA). The cells were incubated for 5 h at 37 C, followed by the addition of 23 nL of compounds dissolved in DMSO, positive controls or DMSO only using a pintool work station (Kalypsys, San Diego, CA). The assay plates were incubated for 16 h at 37 C, followed by the addition of 5 uL/well of CellTiter-Glo reagent. After 30 min incubation at room temperature, the luminescence intensity of the plates was measured using a ViewLux plate reader (PerkinElmer, Shelton, CT).
Take `C[C@]12CCC(=O)C(O)=C1CC[C@@H]1[C@@H]2CC[C@]2(C)C(=O)CC[C@@H]12`: the “activity change, negative = cytotoxicity” value was -0.74% (inactive).
`O=c1oc2ccccc2c(O)c1C(CC(O)c1ccc(-c2ccc(Br)cc2)cc1)c1ccccc1` (configuration not stated): the Potency is 31.6 µM (active).
Still for that read-out and setting: as for `CCOP(=S)(OCC)Oc1cc(C)nc(C(C)C)n1`, the entry is “inactive”.
In the case of `N[C@@H](Cc1ccc(N(CCCl)CCCl)cc1)C(=O)O`, the Potency entry is “inactive”.
The same measure, in the same setting: as for `Cc1cc(SCc2sc(-c3ccc(C(F)(F)F)c(F)c3)nc2C)ccc1OCC(=O)O`, the figure is 50.1 µM (active); as for `OCCOc1ccccc1`, “inactive”; as for `c1ccc2c(c1)Nc1ccccc1S2`, “inactive”.
Same read-out and setting: as for `Oc1ccc(Cl)cc1Cc1ccccc1`, the entry is “inactive”.
Regarding `CC(C)(C)CC(C)(C)c1ccc(O)cc1`, the “activity change, negative = cytotoxicity” value is 0.691% (inactive).
For the compound `Oc1ccccc1-c1ccccc1`, the Potency entry is “inactive and 708 µM (active)”.
For the compound `CNCC(O)c1ccc(O)cc1` (configuration not stated), the “activity change, negative = cytotoxicity” value was 4.35% (inactive).
As for `C[C@]12C/C(=C/O)C(=O)C[C@@H]1CC[C@@H]1[C@@H]2CC[C@@]2(C)[C@H]1CC[C@]2(C)O`, the Potency is 50.1 µM (active).
For `Oc1cccc2cccnc12`, the Potency entry was “inactive”.
As to `C=C(C)[C@H]1Cc2c(ccc3c2O[C@@H]2COc4cc(OC)c(OC)cc4[C@@H]2C3=O)O1`, the “activity change, negative = cytotoxicity” value is -1.97% (inactive).
On the same count and under the same terms, as for `Nc1ccncc1`, the figure is -6.72% (inactive).
`CCCC(C)(COC(N)=O)COC(=O)NC(C)C` (configuration not stated): the Potency entry is “inactive”.
For the compound `NCC(O)c1ccc(O)cc1` (configuration not stated), the “activity change, negative = cytotoxicity” value is 2.77% (inactive).
